Over roughly 16,000 sequences, “rpm ratio (pull-down/input)” has its median near 0.94; the highest 2% begin near 1.7. For the sample, the highest values were picked, then their nearest neighbours and some sequences at random.

The target of this test is T1, MBP-FoxP1dN (Mus musculus, UniProt P58462 326-579).
T1 sequence: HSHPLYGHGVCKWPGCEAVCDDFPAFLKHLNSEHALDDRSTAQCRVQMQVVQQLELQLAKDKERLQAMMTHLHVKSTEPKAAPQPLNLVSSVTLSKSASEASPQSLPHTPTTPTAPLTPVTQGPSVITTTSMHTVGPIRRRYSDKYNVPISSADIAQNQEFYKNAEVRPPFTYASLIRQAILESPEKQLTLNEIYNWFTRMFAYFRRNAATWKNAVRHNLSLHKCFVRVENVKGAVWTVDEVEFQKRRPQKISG
The test is described as follows: PD-seq (MBP pull-down with sequencing); 20 mM Tris-HCl pH 7.5, 100 mM NaCl, 1.5 mM MgCl2, 0.4 uM protein, 0.1 uM dsDNA library, 30 min, room temperature, amylose pull-down; high values mean tight binding. The conditions noted are these: protein: recombinant; tags: His6-MBP; chain copies: 2; dsDNA, one strand shown. The essentials:
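Binding is reads-per-million enrichment of pull-down over input, with replicates pooled. It comes from 30 min room-temperature incubation in Tris pH 7.5 buffer with NaCl and MgCl2 of 0.4 µM His6-MBP-tagged, N-terminally truncated mouse FoxP3 or FoxP1 fragment from E. coli with 0.1 µM Klenow-filled degenerate double-stranded DNA library, followed by amylose resin capture, three washes and Illumina sequencing of the released DNA.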
For “GATGATTGTTCTCCCAGCTGATGAATTAAAAATGTCGAGTAAACAAATTTTCCTAATCTTTCTGTTCAAGCGCCATCTAC”, the binding signal was 0.979 RPM ratio (pull-down/input).
“GATGATTGTTCTCCCAGCTGATGAATTACTTCATTCGAGTAAACAAATTTTCCTAATCTTTCTGTTCAAGCGCCATCTAC”: the binding signal is 1.11 RPM ratio (pull-down/input).
The same measure for “GATGATTGTTCTCCCAGCTGATGAATTGGCTTAGTCGAGTAAACAAATTTTCCTAATCTTTCTGTTCAAGCGCCATCTAC”: 0.844 RPM ratio (pull-down/input); for “GATGATTGTTCTCCCAGCTGATGAATTGCTATTATCGAGTAAACAAATTTTCCTAATCTTTCTGTTCAAGCGCCATCTAC”: 1.8 RPM ratio (pull-down/input); for “GATGATTGTTCTCCCAGCTGATGAATTATCTGATTCGAGTAAACAAATTTTCCTAATCTTTCTGTTCAAGCGCCATCTAC”: 0.984 RPM ratio (pull-down/input).
In the case of “GATGATTGTTCTCCCAGCTGATGAATTGAAAGCCTCGAGTAAACAAATTTTCCTAATCTTTCTGTTCAAGCGCCATCTAC”, the binding signal is 0.795 RPM ratio (pull-down/input).
Take “GATGATTGTTCTCCCAGCTGATGAATTTCCTGACTCGAGTAAACAAATTTTCCTAATCTTTCTGTTCAAGCGCCATCTAC”: the binding signal is 0.753 RPM ratio (pull-down/input).
For the sequence “GATGATTGTTCTCCCAGCTGATGAATTCGTTCAATCGAGTAAACAAATTTTCCTAATCTTTCTGTTCAAGCGCCATCTAC”, the binding signal was 0.909 RPM ratio (pull-down/input).
As to “GATGATTGTTCTCCCAGCTGATGAATTTATTATGTCGAGTAAACAAATTTTCCTAATCTTTCTGTTCAAGCGCCATCTAC”, the binding signal is 1.4 RPM ratio (pull-down/input).
With “GATGATTGTTCTCCCAGCTGATGAATTCGCAAATTCGAGTAAACAAATTTTCCTAATCTTTCTGTTCAAGCGCCATCTAC”, the binding signal was 0.933 RPM ratio (pull-down/input).
“GATGATTGTTCTCCCAGCTGATGAATTCTCAGGGTCGAGTAAACAAATTTTCCTAATCTTTCTGTTCAAGCGCCATCTAC”: the binding signal is 0.745 RPM ratio (pull-down/input).
With “GATGATTGTTCTCCCAGCTGATGAATTACTATTGTCGAGTAAACAAATTTTCCTAATCTTTCTGTTCAAGCGCCATCTAC” the figure was 2.38 RPM ratio (pull-down/input); with “GATGATTGTTCTCCCAGCTGATGAATTTGTCAAATCGAGTAAACAAATTTTCCTAATCTTTCTGTTCAAGCGCCATCTAC”, 1.17 RPM ratio (pull-down/input); with “GATGATTGTTCTCCCAGCTGATGAATTAAATGTATCGAGTAAACAAATTTTCCTAATCTTTCTGTTCAAGCGCCATCTAC”, 1.4 RPM ratio (pull-down/input).
Turning to “GATGATTGTTCTCCCAGCTGATGAATTTTCAACATCGAGTAAACAAATTTTCCTAATCTTTCTGTTCAAGCGCCATCTAC”, the binding signal is 1.14 RPM ratio (pull-down/input).
For the sequence “GATGATTGTTCTCCCAGCTGATGAATTGCAGATGTCGAGTAAACAAATTTTCCTAATCTTTCTGTTCAAGCGCCATCTAC”, the binding signal is 1.27 RPM ratio (pull-down/input).
“GATGATTGTTCTCCCAGCTGATGAATTAAGGGTTTCGAGTAAACAAATTTTCCTAATCTTTCTGTTCAAGCGCCATCTAC”: the binding signal was 0.875 RPM ratio (pull-down/input).
With “GATGATTGTTCTCCCAGCTGATGAATTACAAAATTCGAGTAAACAAATTTTCCTAATCTTTCTGTTCAAGCGCCATCTAC” the figure was 1.37 RPM ratio (pull-down/input).
Take “GATGATTGTTCTCCCAGCTGATGAATTTGCATCCTCGAGTAAACAAATTTTCCTAATCTTTCTGTTCAAGCGCCATCTAC”: the binding signal is 1.77 RPM ratio (pull-down/input).
With “GATGATTGTTCTCCCAGCTGATGAATTTATTGACTCGAGTAAACAAATTTTCCTAATCTTTCTGTTCAAGCGCCATCTAC”, the binding signal was 1.85 RPM ratio (pull-down/input).
The same measure for “GATGATTGTTCTCCCAGCTGATGAATTGTTGACTTCGAGTAAACAAATTTTCCTAATCTTTCTGTTCAAGCGCCATCTAC”: 2.11 RPM ratio (pull-down/input); for “GATGATTGTTCTCCCAGCTGATGAATTAACATAATCGAGTAAACAAATTTTCCTAATCTTTCTGTTCAAGCGCCATCTAC”: 1.45 RPM ratio (pull-down/input); for “GATGATTGTTCTCCCAGCTGATGAATTGTTGCAATCGAGTAAACAAATTTTCCTAATCTTTCTGTTCAAGCGCCATCTAC”: 1.87 RPM ratio (pull-down/input).
As to “GATGATTGTTCTCCCAGCTGATGAATTCTTAATATCGAGTAAACAAATTTTCCTAATCTTTCTGTTCAAGCGCCATCTAC”, the binding signal is 1.08 RPM ratio (pull-down/input).
The same measure for “GATGATTGTTCTCCCAGCTGATGAATTTGCGTGCTCGAGTAAACAAATTTTCCTAATCTTTCTGTTCAAGCGCCATCTAC”: 1.05 RPM ratio (pull-down/input); for “GATGATTGTTCTCCCAGCTGATGAATTAGTGTAATCGAGTAAACAAATTTTCCTAATCTTTCTGTTCAAGCGCCATCTAC”: 1.54 RPM ratio (pull-down/input); for “GATGATTGTTCTCCCAGCTGATGAATTGACCTTCTCGAGTAAACAAATTTTCCTAATCTTTCTGTTCAAGCGCCATCTAC”: 0.921 RPM ratio (pull-down/input).
On to “GATGATTGTTCTCCCAGCTGATGAATTGGAAGGCTCGAGTAAACAAATTTTCCTAATCTTTCTGTTCAAGCGCCATCTAC”, for which the binding signal is 0.76 RPM ratio (pull-down/input).
Regarding “GATGATTGTTCTCCCAGCTGATGAATTACTATATTCGAGTAAACAAATTTTCCTAATCTTTCTGTTCAAGCGCCATCTAC”, the binding signal is 1.23 RPM ratio (pull-down/input).
“GATGATTGTTCTCCCAGCTGATGAATTGGAATATTCGAGTAAACAAATTTTCCTAATCTTTCTGTTCAAGCGCCATCTAC”: the binding signal was 0.93 RPM ratio (pull-down/input).
As to “GATGATTGTTCTCCCAGCTGATGAATTGATGACCTCGAGTAAACAAATTTTCCTAATCTTTCTGTTCAAGCGCCATCTAC”, the binding signal is 1.02 RPM ratio (pull-down/input).
On to “GATGATTGTTCTCCCAGCTGATGAATTCCCCTCTTCGAGTAAACAAATTTTCCTAATCTTTCTGTTCAAGCGCCATCTAC”, for which the binding signal was 0.821 RPM ratio (pull-down/input).
In the case of “GATGATTGTTCTCCCAGCTGATGAATTGTCGTCGTCGAGTAAACAAATTTTCCTAATCTTTCTGTTCAAGCGCCATCTAC”, the binding signal is 1.05 RPM ratio (pull-down/input).

For the origin of these results see article PMC12820563, “FoxP3 forms a head-to-head dimer in vivo and stabilizes its multimerization on adjacent microsatellites”.
